# From PubChem BioAssay
# JMJD2A Tudor inh: inhibitors of human JMJD2A Tudor domain; AlphaScreen JMJD2A-Tudor / H3K4me3 peptide binding; Potency, µM (titrated, usually from 114 µM), most hits filed as inhibitors; hit rate 4.4% among 390,000; AID 504339; also: nearly all actives have a fitted effect of over 50% in size
# HP1b chromo inh: HP1-beta chromodomain-methylated histone interaction inhibition; AlphaScreen HP1-beta / biotin-H3K9me3 peptide binding; Potency, µM (top dose mostly 114 µM), most hits filed as inhibitors; hit rate 0.56% among 390,000; also: nearly all actives have a fitted effect of over 70% in size
# Target sequence (P83916 whole entry, looked up): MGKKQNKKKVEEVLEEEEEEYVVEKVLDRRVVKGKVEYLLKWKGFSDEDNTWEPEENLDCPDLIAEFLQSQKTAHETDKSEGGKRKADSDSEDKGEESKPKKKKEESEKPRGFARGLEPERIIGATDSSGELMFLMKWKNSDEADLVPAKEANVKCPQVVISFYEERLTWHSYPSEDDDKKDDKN
#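 Compound inhibition of the preformed complex between 50 nM HP1-beta and 50 nM biotinylated H3K9me3 peptide was read by AlphaScreen. Buffer was PBS pH 7.4 with 0.01% Tween-20. Incubations ran 30 min at room temperature, with 10 ug/mL donor/acceptor beads.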
# L3MBTL1 block: inhibitors of human L3MBTL1; hit rate 0.66% among 230,000; AID 485360; AlphaScreen L3MBTL1–H3K9me1 peptide binding; Potency, µM (titrated, usually from 57.1 µM), most hits filed as inhibitors; Q9Y468; also: nearly all actives have a fitted effect of over 60% in size
#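 Read-out is AlphaScreen signal from streptavidin donor and nickel chelate acceptor beads (10 ug/mL final each) bridging L3MBTL1 (50 nM) and biotinylated K9-monomethylated H3(1-15) peptide (75 nM), after 30 min compound exposure at room temperature.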
# G9a inh: inhibitors of human histone lysine methyltransferase G9a | hit rate 8.8% among 350,000 | Q96KQ7 | G9a H3K9 monomethylation, AlphaScreen, 2 h | Potency, µM (highest dose often 102 µM), usual class: inhibitors; also: nearly all actives have a fitted effect of over 75% in size
# Target sequence (Q96KQ7 913-1193 limits assumed): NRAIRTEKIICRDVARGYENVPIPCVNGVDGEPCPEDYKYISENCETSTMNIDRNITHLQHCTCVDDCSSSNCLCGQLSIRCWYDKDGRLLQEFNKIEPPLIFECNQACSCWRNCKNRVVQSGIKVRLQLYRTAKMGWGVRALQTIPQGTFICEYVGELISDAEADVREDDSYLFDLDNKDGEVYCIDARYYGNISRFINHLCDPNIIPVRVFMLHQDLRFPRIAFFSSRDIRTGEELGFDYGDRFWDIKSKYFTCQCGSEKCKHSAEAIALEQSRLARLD
#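 AlphaScreen read-out: biotin-H3K9 peptide (500 nM) methylation by 20 nM enzyme with 20 uM SAM, 2 h at room temperature after 15 min compound preincubation; anti-monomethyl H3K9 antibody plus donor/acceptor beads, 10 min dark.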
# Sfp PPTase inh: inhibitors of Bacillus subtilis Sfp phosphopantetheinyl transferase | Q9F4F7 | Biochemical Sfp PPTase activity, qHTS | Potency, µM, most hits filed as inhibitors | hit rate 3.5% among 310,000;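 also: the enzyme is Sfp with the accession as filed and its product quenches rhodamine fluorescence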
#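 Reaction rates are the 30-min fluorescence difference (ex 525, em 598 nm) in wells containing 15 nM Sfp, 5 uM rhodamine-CoA and 12.5 uM BHQ-2-YbbR at pH 7.6 with 10 mM MgCl2.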
# BAZ2B inh: blocks human BAZ2B; Potency, µM (series often up to 114 µM), actives largely listed as inhibitors; Q9UIF8; hit rate 4.4% among 360,000; AlphaScreen BAZ2B-H3K14Ac peptide displacement; AID 504333; also: nearly all actives have a fitted effect of over 60% in size
#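 AlphaScreen displacement of biotin-H3(5-23)K14Ac peptide (50 nM final) from BAZ2B (50 nM final) in PBS pH 7.4, 0.01% Tween-20; complex preformed 30 min RT, then compounds (top 110 uM) 30 min RT, beads 20 min dark.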
# Hits are given with their value; i = inactive; ? = inconclusive; nt = not tested or not shown; [ ] = remark or other dose. Only some compounds are listed: those with a hit (about 12% of all), similar ones and a draw of the others. Calls follow the shape of the dose curve; as a rule, active = well fitted curve in the direction sought with a large enough effect; inconclusive = small, poorly fitted or top-dose-only effect, or another doubt; inactive = no such curve, though single readings can be large; an effect the other way counts as inactive or inconclusive.
SMILES,JMJD2A Tudor inh,HP1b chromo inh,L3MBTL1 block,G9a inh,Sfp PPTase inh,BAZ2B inh
CC1CN(C(=O)CSc2nnc(-c3cccs3)n2N)CC(C)O1 (stereo unspecified),i,i,i,?,nt,i
O=C(Nc1nnc(SCc2ccc(F)cc2)s1)c1cccnc1Cl,i,i,i,?,i,i
CCOC(=O)C1CCCN(CC(=O)Nc2cc(C)cc(C)c2)C1 (stereo unspecified),i,i,i,50µM,i,i
N#C/C(=C\c1cccc([N+](=O)[O-])c1)C(=O)NCc1ccc(Cl)cc1,?,i,i,50µM,?,?
O=C1c2ccccc2NC(c2cccc(O)c2)N1O (stereo unspecified),i,i,nt,44.7µM,i,i
C=CCNc1nc(-c2ccc(O)c(C(N)=O)c2)cs1,14µM,i,nt,?,i,?
Cn1cc(S(=O)(=O)NCc2ccc3c(c2)OCO3)c(C(F)(F)F)n1,i,i,nt,i,i,i
COCCN(CCOC)Cc1cc(=O)oc2cc3c(cc12)CCC3,i,i,i,50.1µM,i,i
CCN=C1NN=C(c2cc(C)n(CCc3ccccc3)c2C)CS1,56µM,?,nt,?,50µM,i
Cc1ccsc1C(=O)OCC(=O)Nc1cccc(S(=O)(=O)N2CCOCC2)c1,i,i,i,i,i,i
COC(=O)N[C@H](C[N+](=O)[O-])C(C)(C)C,nt,nt,nt,nt,i,nt
Cc1ccc(CN(Cc2ccco2)C(=O)c2cccc(C)c2)cc1,i,i,nt,i,nt,i
CCOC(=O)CCc1cc(F)c(S(=O)(=O)N2CCN(S(=O)(=O)c3ccc4c(c3)OCCO4)CC2)cc1F,i,nt,nt,nt,nt,nt
COc1ccc(-c2csc(NC(=O)CCN3C(=O)C4CC=CCC4C3=O)n2)cc1OC (stereo unspecified),i,i,i,?,nt,i
O=C(CNC(=O)c1ccccc1F)NNC(=O)c1ccccc1O,i,i,i,i,nt,i
O=C(Cn1c(-c2cccs2)cc2cc(F)ccc21)N1CCN(c2ccccc2)CC1,i,i,nt,i,nt,i
c1cncc(-c2nn3c(Cn4nnc5ccccc54)nnc3s2)c1,i,i,i,i[2.33 µM],31.6µM,i
Cc1occc1-c1nnc(SCC(=O)NCCc2ccccc2)n1C(C)c1ccccc1 (stereo unspecified),i,i,i,56.2µM,i,?
COc1cccc(NC(=O)Nc2ccc3c(c2)nc(C)n3C)c1,i,i,i,i[0.501 µM],i,i
Fc1cccc(CN2CCSCC2)c1,20µM,?,i,25.1µM,i,50.1µM
CCN(CC)c1ccc(S(=O)(=O)N2CCOCC2)cc1NC(=O)CSC(=S)N1CCCC1,?,i,nt,7.9µM,25µM,i
Cc1ccnc(NS(=O)(=O)c2ccc(C(C)(C)C)cc2)c1,nt,nt,i,i,i,i
COc1ccc(CC(=O)Oc2ccc(F)cc2)cc1,i,i,i,i,i,i
COc1ccc(C2C(C(C)=O)=C(O)C(=O)N2Cc2ccccc2)c(OC)c1 (stereo unspecified),i,i,nt,50µM,i,i
CC(=O)N(CCC(Cc1ccccc1)c1ccc2c(c1)OCO2)Cc1ccccc1F (stereo unspecified),i,i,i,i,70.8µM,i
SMILES,JMJD2A Tudor inh,HP1b chromo inh,L3MBTL1 block,G9a inh,Sfp PPTase inh,BAZ2B inh
CCc1c(C)nc2nncn2c1NCc1ccccc1,i,i,nt,i,nt,i
COc1cccc(CNCc2cccnc2)c1OCc1ccccc1,i,i,i,79µM,i,?
C[C@@H]1O[C@H](O[C@@H]2[C@H](C)O[C@H](O[C@@H]3[C@H](C)O[C@H](O[C@H]4CC[C@]5(C)[C@@H](CC[C@@H]6[C@H]5C[C@@H](O)[C@]5(C)[C@@H](C7=CC(=O)OC7)CC[C@]65O)C4)C[C@@H]3O)C[C@@H]2O)C[C@H](O)[C@@H]1O,nt,nt,nt,i[21.5 µM],i,nt
O=C(O)CCN1CCc2ccccc2C1c1ccncc1 (stereo unspecified),i,i,nt,50.1µM,i,i
COc1ccccc1-c1cc(-c2ccccc2)nc(SCC(=O)O)c1C#N,i,i,i,nt,i,i
Cc1cc(N/N=C(/CCC(=O)O)C(=O)O)nc2ccccc12,?,i,i,3.2µM,50µM,?
CC[N+]1(C)C2CCC1CC(OC(=O)[C@H]1CCC(C(=O)OC3CC4CCC(C3)[N+]4(C)CC)(c3ccccc3)c3ccccc31)C2 (stereo partly specified),nt,nt,nt,i,i,nt
COc1ccc(N2CCN(C(=O)c3ccc4ccccc4n3)CC2)cc1,i,i,i,71µM,i,i
Cc1ccc(S(=O)(=O)c2nc(-c3ccco3)oc2N2CCC(C)CC2)cc1,?,i,nt,nt,i,10µM
COc1ccc(N2CCN(S(=O)(=O)c3ccc(OC)c(C(=O)N4CCCCC4)c3)CC2)cc1,i,?,nt,45µM,i,i
Cc1nc(N)sc1-c1csc(Nc2ccccc2)n1,?,i,i,?,i,50µM
O=C(O)c1c(C(=O)O)c(-c2ccc(Cl)c(Cl)c2)n2c1CSC2,i,i,nt,45µM,i,i
O=C(NCc1ccc2c(c1)OCO2)C1CCCCC1,?,i,i,i,i,i
COc1ccc(CNC(=O)c2cccc(NC(=O)N3CCSc4ncccc43)c2)cc1,i,i,nt,?,nt,i
COC(=O)C1=C(C(=O)OC)[C@@H]2N(C)c3ccc(OC)cc3[C@@]23C[C@@H](C(=O)OC)N(S(=O)(=O)c2c(C)noc2C)C3=N1,nt,nt,nt,nt,i,nt
COc1ccc(C(=O)COC(=O)CCNS(=O)(=O)c2ccccc2)cc1Br,i,i,nt,i,i,i
